# From PubChem
# KB-V1 cytotox – kills drug-selected multidrug resistant KB-V1 cells. Potency, µM (highest dose often 46.1 µM), usual class: cytotoxic. KB-V1 MDR cells viability, CellTiter-Glo, 72 h. hit rate 3.4% among 400,000; note: potency is the fitted concentration of half-maximal effect; % is set by controls: 0 for no effect and ±100 for the full control effect; nearly all actives have a fitted effect of over 60% in size
#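 KB-V1, DMEM (no phenol red) + 10% FBS; cpd pin-transferred, titration series; 72 h, 37 degrees C; CellTiter-Glo, luminescence. Data normalized, curve-fit.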
# MCF10A rereplic – inducers of DNA re-replication in MCF 10A breast cells. MCF 10A DNA re-replication, Hoechst nuclear intensity, 48 h. Potency, µM (top dose mostly 46.1 µM), for inactives: at the highest dose activity, positive = re-replication, usual class: activators. hit rate 2.9% among 350,000; note: potency is the fitted concentration of half-maximal effect; % of control where 0% means no effect; nearly all actives have a fitted effect of over 50% in size
# KB-3-1 tox – KB-3-1 parental cell cytotoxicity; Potency, µM (top dose mostly 46.1 µM), actives largely listed as cytotoxic; KB-3-1 viability, CellTiter-Glo ATP luminescence, 72 h; hit rate 1.4% among 400,000; note: potency is the fitted concentration of half-maximal effect; % is set by controls: 0 for no effect and ±100 for the full control effect; nearly all actives have a fitted effect of over 60% in size
#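 KB-3-1 parental drug-naive adenocarcinoma cells in DMEM/10% FBS, incubated 72 h at 37 C with pin-transferred compounds across a concentration series. Viability by CellTiter-Glo luminescence; concentration-response curves fitted after normalization.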
# SW480 rerep – DNA re-replication induction in SW480 cells; SW480 DNA re-replication, Hoechst DNA content imaging, 48 h; Potency, µM (series often up to 46.1 µM), inactives show at the top dose re-replication activation, hits mostly activators; hit rate 1.8% among 340,000; AID 624297; note: potency is the fitted concentration of half-maximal effect; % of control where 0% means no effect; nearly all actives have a fitted effect of over 55% in size
#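 Compounds, transferred as 23 nL by pin tool, were incubated with cells for 48 hr; DNA content per nucleus was then quantified by Hoechst staining and fluorescence plate imaging.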
# IL-1B inflam inh – blocks inflammasome-driven IL-1 beta release; THP-1 LPS/ATP IL-1B secretion, AlphaLISA, 16 h; active compounds read low; activity change, % at 57.5 µM; hit rate 4.7% among 360,000; in the data active = activity change below about -50%; inconclusive = mostly about -30% to -49%; note: % is set by controls: 0 for no effect and ±100 for the full control effect
#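 Secreted IL-1B measured by AlphaLISA bead assay after 16 h compound exposure of THP-1 cells; compounds (final up to 57.5 uM) added 1 h before LPS (250 ng/mL) and ATP (1.25 mM) stimulation; lower signal means less secretion.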
# The depositor's hits bear a star; i = inactive; u = inconclusive; x = no result given. The list is not random: actives were taken first. Their share in the collection is about 9.9%. Unless noted, calls come from the whole dose curve; as a rule, active = well fitted curve in the direction sought with a large enough effect; inconclusive = small, poorly fitted or top-dose-only effect, or another doubt; inactive = no such curve, though single readings can be large; an effect the other way counts as inactive or inconclusive.
SMILES,KB-V1 cytotox,MCF10A rereplic,KB-3-1 tox,SW480 rerep,IL-1B inflam inh
O=P(O)(O)Cc1ccccc1OP(=O)(c1ccccc1)c1ccccc1,23µM*,20%,i,1%,4
COC(=O)C1=C(c2ccc(F)cc2OCc2ccccc2)C[C@@H]2CC[C@H]1N2C(=O)NCc1ccccc1Br,i,2%,u,2%,-12
Cc1ccc(C(=O)N[C@@H](C)CN2C3=NC[C@@H](Cc4ccccc4)N3C[C@H]2Cc2ccc(O)cc2)cc1Br,i,5%,u,-8%,-20
Cc1ccc(Cn2cccc(C(=O)Nc3ccc4c(c3)OCCO4)c2=O)cc1,u,x,i,x,x
Nc1ncnc2c1ncn2[C@@H]1O[C@H](COP(=O)(O)CP(=O)(O)O)[C@@H](O)[C@H]1O,15µM*,9%,i,-8%,-1
CC[C@H](C)[C@@H]1NC(=O)CNC(=O)c2csc(n2)[C@H](C(C)(C)O)OC(=O)C(C)(C)[C@H](CCCC(C)(Cl)Cl)OC(=O)c2csc1n2,13µM*,x,0.46µM*,x,-26
COc1ccccc1Sc1ccccc1CC(C)N (stereo not given),i,u,i,u,-56*
O=C1NC(=O)N(CCc2ccc(F)cc2)C(=O)/C1=C\C=C\c1ccccc1,15µM*,4.1µM*,16µM*,14%,-24
CCOC(=O)[C@]12Cc3cc(Cl)ccc3[C@H]1N(C)C(=O)c1cc(OC)ccc12,4.1µM*,x,2.6µM*,x,x
NC1CC2CCCCC2CC1(O)c1ccccc1 (stereo not given),i,x,i,x,-15
O=C(COc1ccccc1F)N1CCN(Cc2cc(=O)n3nc(-c4ccccc4Cl)sc3n2)CC1,i,x,i,x,x
Cc1ccccc1Cn1cccc(C(=O)Nc2nc3ccccc3s2)c1=O,i,x,i,x,x
Cc1ccc(-n2nc(C)cc2NC(=O)COc2cc(C)cc3oc(=O)c4c(c23)CCC4)cc1,2.1µM*,-2%,i,1%,-2
O=C(Oc1ccc2ccc(OC(=O)N3CCCCCC3)cc2c1)N1CCCCCC1,i,u,i,5%,22
Cc1ccc(NS(=O)(=O)c2c(F)cc(F)c(Cl)c2F)cc1S(=O)(=O)N1CCOCC1,i,2%,i,u,-3
Cc1cccc(-c2nc3ccc(C(=O)N4CCC5(CC4)OCCO5)cc3nc2-c2cccc(C)c2)c1,i,u,u,u,-77*
Oc1ccc2[nH]cc(CCCCN3CC=C(c4ccccc4)CC3)c2c1,x,-2%,x,1%,x
Nc1nc(O)c(-c2ccccc2)o1,x,1%,x,-5%,x
CC(N)Cc1c[nH]c2ccc(OCc3cccs3)cc12 (stereo not given),u,25%,i,u,-59*
Cc1cc(C(=O)OCC(=O)Nc2cccc(F)c2)c(C)n1C1CC1,i,4%,i,1%,-17
CN(C)C(=O)Oc1c(Cl)cc(Cl)c2cccnc12,i,-11%,i,3%,20
C[N+]1=C(/C=C/Nc2ccccc2)C(C)(C)c2ccccc21,21µM*,10%,u,-4%,-81*
CCOC(=O)C(C#N)=C(c1ccccc1)c1ccccc1,x,u,x,0%,x
CC(C)N1CCN(Cc2cccc([N+](=O)[O-])c2)CC1,i,1%,i,1.8µM*,16
COC(=O)C1=C(c2cc3ccccc3s2)C[C@@H]2CC[C@H]1N2C(=O)N1CCC(O)CC1,i,20%,u,1%,10
SMILES,KB-V1 cytotox,MCF10A rereplic,KB-3-1 tox,SW480 rerep,IL-1B inflam inh
COc1cc2c(cc1OC)-c1c(OC)c(OC)cc3c1[C@H](C2)N(C)CC3,13µM*,13%,u,-1%,-1
COC(=O)C1=C(c2cc3ccccc3o2)C[C@@H]2CC[C@H]1N2C(=O)NC(C)C,i,15%,i,10µM*,4
CN1/C(=C\C=Nc2ccccc2)C(C)(C)c2ccccc21,i,16%,i,-2%,11
C[C@H]1CCC[C@H](O)CCCCCc2cc(O)cc(O)c2C(=O)O1,u,u,u,u,-19
O/N=C/c1c[nH]c2ccccc12,i,0%,i,3%,-1
N#Cc1ccc2nc(-c3ccc(CN4CCC(n5c(=O)[nH]c6ccccc65)CC4)cc3)c(-c3ccccc3)nc2c1,u,x,u,x,-66*
O=[N+]([O-])c1cnc[nH]1,i,4%,i,-16%,-6
Cc1nnc(NC(=O)c2cccn(Cc3ccc(Cl)cc3)c2=O)s1,i,x,i,x,x
COc1ccc2[nH]c(C)c(CCNCc3cn(C)c4ccccc34)c2c1,u,u,u,u,-86*
Cc1cccc(-n2nc(C)c3c2NC(=O)CSC3c2ccccc2Cl)c1 (stereo not given),i,x,i,x,x
Cc1cc(/C=C2\C(=O)NC(=O)N(c3ccc(Cl)cc3)C2=O)c(C)n1-c1sc2c(c1C#N)CCCC2,i,25%,i,7%,-26
N#CN,x,-2%,x,-7%,x
CCOc1cc2c(cc1OCC)-n1cccc1C(c1ccc(F)cc1)NC2 (stereo not given),i,u,i,5%,0
Cn1c(N2CCNCC2)nc2ccccc21,i,-2%,i,-9%,1
CN(C)CCC=C1c2ccccc2CCc2ccccc21,21µM*,u,i,u,u
COc1ccc(Oc2cc(NC(=O)c3nn(C)cc3[N+](=O)[O-])cc([N+](=O)[O-])c2)cc1,u,2.1µM*,21µM*,u,-96*
Nc1ncnc2c1ncn2[C@@H]1O[C@@H]2COP(O)(=S)O[C@H]2[C@H]1O (stereo not given in full),i,x,i,x,x
CCCCOP(=O)(OCCCC)C(Nc1ccc(C(=O)OCC)cc1)c1ccncc1 (stereo not given),i,u,i,13%,-65*
O=[N+]([O-])c1ccccc1CN1CC=C(c2ccc(F)cc2)CC1,i,u,i,24%,0
O=C(Nc1ccc(F)cc1)OC1CN2CCC1CC2 (stereo not given),i,8.2µM*,i,11%,-5
Cc1ccc(NC(=O)CCSc2nnc(Cc3ccccc3)o2)cc1,u,0%,i,u,9
O=C(NC(O)C(Cl)(Cl)Cl)NC(O)C(Cl)(Cl)Cl (stereo not given),x,3%,x,9%,x
